# In PubChem BioAssay:
# “And” between values parts separate entries of the source, which are not always exact repeats. Equal values may be shown once. The source made the active and inactive calls.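 How the source made its calls, unless noted: active means thallium flux through the channel raised or lowered by more than 3 SD from vehicle-only wells, actives on both sides; inactive means the rest.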
# Assays:
# [1] = P. berghei load reduction in hepatocytes – cell-based, HepG2, luciferase luminescence, HepG2 viability, primary screen (AID 624349; in the data active means parasite load remaining mostly below about 12%, no sharp cut-off; inactive means mostly above about 10%;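 further: 100% = mean of DMSO negative control wells on the same plate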); conditions: P. berghei liver stage in HepG2, luciferase luminescence, concentration not given here; parasite load remaining: stronger effect = lower value; viability: measured here: HepG2 viability without parasites
# [2] = signal quenchers or enhancers, Cy5 substrate/SSB – biochemical, NIH Clinical Collection, E. coli SSB, artefact control for HCV NS3 helicase inhibitor project (AID 743268; call rule not given here); conditions: Cy5-oligo bound E. coli SSB, fluorescence interference
# [3] = tested on: Hepatitis C virus NS3 helicase; experiment: blockers of NS3h binding to DNA – biochemical, fluorescence polarization, NIH Clinical Collection, primary screen (AID 743270; call rule not given here); conditions: NS3 helicase binding to Cy5-dT15 DNA, stronger effect = higher value, concentration not given here
# [4] = target: Single-stranded DNA-binding protein (Escherichia coli (strain K12)) (UniProt P0AGE0); experiment: SSB-ssDNA binding inhibitors – biochemical, fluorescence polarization, NIH Clinical Collection, counter-screen for HCV NS3 helicase inhibitor project (AID 743271; in the data active means inhibition above about 28%); conditions: E. coli SSB-DNA binding, stronger effect = higher value, concentration not given here
# [5] = compounds distorting NS3 helicase fluorescence signal – biochemical, NIH Clinical Collection, artefact control for HCV NS3 helicase inhibitor project (AID 743272; call rule not given here;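 further: HCV NS3 helicase with a Cy5 labelled single stranded DNA probe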); conditions: fluorescence interference counterscreen, HCV NS3 helicase assay; stronger effect = lower value
# [6] = modulation of C. elegans fzo-1 (AID 1259413; call rule not given here;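 further: fzo-1 mutant C. elegans worms in liquid wells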); conditions: C. elegans fzo-1 modulator screen, mean read-out; stronger effect = higher value
# [7] = EMT-state selective cytotoxicity in co-culture – imaging, PC-3E GFP, TEM4-18 mCherry, primary screen (AID 1345086;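 active means compounds killing one labelled cell type while sparing the other, by normalised counts and ratio limits, not self-fluorescent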;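 on all read-outs here: cells exposed to compound for 72 h before imaging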;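 on red/green cell ratio (normalised): normalised mesenchymal count divided by normalised epithelial count so high means epithelial killing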); conditions: PC-3E GFP / TEM4-18 mCherry co-culture, imaging cell counts, at 1 µM; for red/green cell ratio (normalised): actives lie on both sides, counts scaled to control wells, 1 = unselective
# [8] = viability loss with induced miR-34 in A549 – imaging, A549 dox-inducible miR-34, nuclei and caspase counts, primary screen (AID 1347080;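 active means compounds whose cell count with miR-34 switched on is under 0.7 times the count with it off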); conditions: A549 miR-34 inducible, Hoechst nuclei count, 48 h
# F380Y = experiment: BK channel mutant inhibitors and activators – cell-based, U2OS BacMam, thallium flux, beta subunits, selectivity assay, profiling panel (AID 1259406); conditions: U2OS BacMam BK variants, at 30 µM;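 further: initial slope of Thallos dye fluorescence rise after thallium is added; log ratio against the mean of 0.3% DMSO vehicle wells on the same plate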
# F380Y/beta1 = experiment: as above; conditions: U2OS BacMam BK variants, at 30 µM
# F380Y/beta2Delta = experiment: as above; conditions: U2OS BacMam BK variants, at 30 µM
# F380Y/beta4 = experiment: as above; conditions: U2OS BacMam BK variants, at 30 µM
# [9] = target: Calcium-activated potassium channel subunit alpha-1 (Homo sapiens) + Leucine-rich repeat-containing protein 26 (Homo sapiens) (UniProt Q12791+Q2I0M4); experiment: as above; conditions: U2OS BacMam BK variants, F380Y/Slo1WT/gamma1, at 30 µM
# R275C = experiment: as above; conditions: U2OS BacMam BK variants, at 30 µM
# R275C/beta1 = experiment: as above; conditions: U2OS BacMam BK variants, at 30 µM
# R275C/beta2Delta = experiment: as above; conditions: U2OS BacMam BK variants, at 30 µM
# R275C/beta4 = experiment: as above; conditions: U2OS BacMam BK variants, at 30 µM
# R275C/Slo1WT/beta2 = experiment: as above; conditions: U2OS BacMam BK variants, at 30 µM
# [10] = MELAS cybrid and Rieske KO viability enhancers – cell-based, MELAS cybrids, Rieske KO mouse fibroblasts, CellTiter-Glo, primary screen (AID 1508586;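 active means mean z-score across replicates of 1.96 or higher in either the MELAS or the Rieske mutant cell line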;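 further: z relative to plate mean and SD of compound and empty wells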); conditions: low glucose
# [11] = measured here: epithelial PC-3E GFP cell survival
# [12] = measured here: mesenchymal TEM4-18 mCherry cell survival
# [13] = stronger effect = lower value, cell number ratio, induced over uninduced
# [14] = measured here: relative caspase fold change +Dox/-Dox
# [15] = measured here: total cells with miR-34 induction, stronger effect = lower value
# [16] = measured here: total cells without miR-34 induction
# [17] = MELAS cybrid survival, CellTiter-Glo 48 h, stronger effect = higher value
# [18] = Rieske KO mouse fibroblast survival, CellTiter-Glo 72 h
# Calcium-activated potassium channel subunit alpha-1 (Homo sapiens) + Leucine-rich repeat-containing protein 26 (Homo sapiens), sequence (Q2I0M4 whole entry, looked up, one chain of several): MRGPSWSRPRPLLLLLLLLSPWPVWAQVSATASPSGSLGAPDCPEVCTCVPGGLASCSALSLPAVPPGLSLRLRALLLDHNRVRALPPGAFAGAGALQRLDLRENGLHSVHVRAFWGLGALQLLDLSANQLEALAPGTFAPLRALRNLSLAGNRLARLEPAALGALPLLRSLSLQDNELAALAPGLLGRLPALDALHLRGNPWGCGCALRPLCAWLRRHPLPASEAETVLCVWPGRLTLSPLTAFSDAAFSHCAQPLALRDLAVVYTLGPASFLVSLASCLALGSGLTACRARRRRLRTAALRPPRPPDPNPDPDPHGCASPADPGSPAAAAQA
structure (smiles),measurement,setting,value
CN/C(=C\[N+](=O)[O-])NCCSCc1csc(CN(C)C)n1,parasite load remaining,[1],44.5% (inactive) and 113% (inactive)
same,viability,[1],104% and 78.4%
same,fluorescence ratio,[2],1.02 (inactive)
same,inhibition,[3],1.19% (inactive)
same,inhibition,[4],-0.1% (inactive)
same,fluorescence ratio,[5],0.97 (inactive)
same,mean signal,[6],274 (inactive)
same,red/green cell ratio (normalised),[7],0.9 (inactive)
same,normalised cell number,[7]; [11],1.14
same,normalised cell number,[7]; [12],1.02
same,fold change,[8]; [13],0.871 (inactive)
same,fold change,[8]; [14],5.48
same,cell count,[8]; [15],11400
same,cell count,[8]; [16],13100
same,log fold change Tl+ flux,F380Y,0.0132 (inactive)
same,log fold change Tl+ flux,F380Y/beta1,-0.0313 (inactive)
same,log fold change Tl+ flux,F380Y/beta2Delta,0.0292 (inactive)
same,log fold change Tl+ flux,F380Y/beta4,0.0177 (inactive)
same,log fold change Tl+ flux,[9],-0.0126 (inactive)
same,log fold change Tl+ flux,R275C,0.0141 (inactive)
same,log fold change Tl+ flux,R275C/beta1,-0.02 (inactive)
same,log fold change Tl+ flux,R275C/beta2Delta,-0.0114 (inactive)
same,log fold change Tl+ flux,R275C/beta4,-0.00775 (inactive)
same,log fold change Tl+ flux,R275C/Slo1WT/beta2,0.0359 (inactive)
C[C@@H](c1ncncc1F)[C@](O)(Cn1cncn1)c1ccc(F)cc1F,parasite load remaining,[1],100% (inactive)
same,viability,[1],75.1%
same,fluorescence ratio,[2],1.03 (inactive)
same,inhibition,[3],3.56% (inactive)
same,inhibition,[4],-6.26% (inactive)
same,fluorescence ratio,[5],1.02 (inactive)
same,mean signal,[6],264 (inactive)
same,red/green cell ratio (normalised),[7],1.03 (inactive)
same,normalised cell number,[7]; [11],0.93
same,normalised cell number,[7]; [12],0.96
same,fold change,[8]; [13],0.997 (inactive)
same,fold change,[8]; [14],2.46
same,cell count,[8]; [15],9140
same,cell count,[8]; [16],9170
same,z-score,[10]; [17],0.391 (inactive)
same,z-score,[10]; [18],-0.0394
same,log fold change Tl+ flux,F380Y,0.0491 (inactive)
same,log fold change Tl+ flux,F380Y/beta1,-0.0167 (inactive)
same,log fold change Tl+ flux,F380Y/beta2Delta,0.0265 (inactive)
same,log fold change Tl+ flux,F380Y/beta4,0.000651 (inactive)
same,log fold change Tl+ flux,[9],0.106 (active)
same,log fold change Tl+ flux,R275C,-0.0159 (inactive)
same,log fold change Tl+ flux,R275C/beta1,0.036 (inactive)
same,log fold change Tl+ flux,R275C/beta2Delta,0.0278 (inactive)
same,log fold change Tl+ flux,R275C/beta4,-0.0222 (inactive)
same,log fold change Tl+ flux,R275C/Slo1WT/beta2,-0.0193 (inactive)
COc1ccc2[nH]c(S(=O)Cc3ncc(C)c(OC)c3C)nc2c1 (stereo unspecified),parasite load remaining,[1],75.4% (inactive)
same,viability,[1],78.3%
same,fluorescence ratio,[2],1.05 (inactive)
same,inhibition,[3],-1.19% (inactive)
same,inhibition,[4],-0.1% (inactive)
same,fluorescence ratio,[5],1.01 (inactive)
same,mean signal,[6],220 (inactive)
same,red/green cell ratio (normalised),[7],0.83 (inactive)
same,normalised cell number,[7]; [11],1.11
same,normalised cell number,[7]; [12],0.92
same,fold change,[8]; [13],1.06 (inactive) and 1.02 (inactive)
same,fold change,[8]; [14],1.73 and 0.384
same,cell count,[8]; [15],9290 and 8180
same,cell count,[8]; [16],8760 and 8050
same,z-score,[10]; [17],-0.201 (inactive)
same,z-score,[10]; [18],0.0948
same,log fold change Tl+ flux,F380Y,0.0414 (inactive)
same,log fold change Tl+ flux,F380Y/beta1,0.0445 (inactive)
same,log fold change Tl+ flux,F380Y/beta2Delta,-0.007 (inactive)
same,log fold change Tl+ flux,F380Y/beta4,0.0255 (inactive)
same,log fold change Tl+ flux,[9],0.0493 (inactive)
same,log fold change Tl+ flux,R275C,-0.061 (inactive)
same,log fold change Tl+ flux,R275C/beta1,0.0126 (inactive)
same,log fold change Tl+ flux,R275C/beta2Delta,0.00561 (inactive)
same,log fold change Tl+ flux,R275C/beta4,0.0354 (inactive)
same,log fold change Tl+ flux,R275C/Slo1WT/beta2,0.0116 (inactive)
